# In PubChem BioAssay (NCI):
# About 83,000 compounds went through this panel and 20% of them were active in at least one assay; those are over-represented in the sample as a whole.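 Activity criterion: percent growth below 10, measured after cells in 96-well plates were exposed to a single compound concentration for 48 hours.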 Unmarked numbers belong to inactive results. The source made the active and inactive calls.
# Assays:
# Assay in all cases: NCI-60 one-dose screen, 48 h (100 = growth as untreated, 0 = no growth, -100 = all killed)
# Conditions in all cases: 10 µM unless noted
# T-47D breast = test system: T-47D breast
# BT-549 breast = test system: BT-549 breast
# MDA-MB-435 melanoma = test system: MDA-MB-435 melanoma
# SW-620 colon = test system: SW-620 colon
# MCF7 breast = test system: MCF7 breast
# HCT-116 colon = test system: HCT-116 colon
# HCC-2998 colon = test system: HCC-2998 colon
# KM12 colon = test system: KM12 colon
SMILES,growth (T-47D breast),growth (BT-549 breast),growth (MDA-MB-435 melanoma),growth (SW-620 colon),growth (MCF7 breast),growth (HCT-116 colon),growth (HCC-2998 colon),growth (KM12 colon)
CNC(=O)c1cc(Oc2ccc3nc(Nc4ccc(Cl)c(C(F)(F)F)c4)ccc3c2)ccn1,43.5%,83.1%,52.3%,104%,42.7%,45.1%,65.5%,52.7%
CCCCNC(=O)Oc1ccc2c(=O)c3sc4c(=O)c5ccccc5c(=O)c4c3c(=O)c2c1,-38.5% (active),-90.2% (active),-88.9% (active),-75.6% (active),-59.2% (active),-15.6% (active),-87.1% (active),-29.9% (active)
O=C(NCCNc1cc(-c2cn(-c3ccccc3)nc2-c2cccc(O)c2)ccn1)Nc1ccccc1,45.9%,52.9%,93%,84.5%,78.4%,53.2%,92.5%,89.2%
Cc1ccc2nc(C)c(-c3nnc(SCc4ccc(C#N)cc4)o3)n2c1,89.3%,85.8%,101%,105%,77.8%,91.8%,108%,106%
COc1ccc(C2=Nc3c(N)ncnc3NC(c3ccc4c(c3)OCO4)C2)cc1 (centres undefined),80.3%,89%,94.2%,85.5%,76.1%,74.2%,-6.86% (active),95.8%
N#Cc1c(-c2ccccn2)[nH]c(=S)[nH]c1=O,94.4%,102%,99.8%,105%,95.1%,94.8%,106%,102%
COc1cc(N=Nc2cc(Cc3ccc(N(C)C)cc3)c(N)cc2N(C)C)c2ncccc2c1,-12.1% (active),29.6%,18.7%,-33.7% (active),-1.6% (active),-23.7% (active),26.1%,-11.4% (active)
COc1ccc(OC)c2c1[nH]c(=O)c1c3ncccc3cn21,39%,86.6%,28.6%,15.2%,8.95% (active),21.7%,36.1%,32.5%
Cc1cc(NCc2cc(Nc3ccnc4cc(Cl)ccc34)ccc2F)nc(N2CCSCC2)n1,-37.8% (active),46.6%,-70.4% (active),-14.1% (active),0.0561% (active),-29.1% (active),3.4% (active),14.9%
CN(C)CCNc1nc2ccccc2c2c1c1c(n2Cc2ccccc2)-c2ccccc2C1=O,-41.2% (active),-86.8% (active),-65.1% (active),-92.8% (active),-93.2% (active),-78.2% (active),-91.3% (active),-74.6% (active)
Cc1cc(C)c(-c2c(C)cc(C)cc2CBr)c(CBr)c1,69.8%,79.2%,77%,78.5%,67.1%,49.4%,103%,80.3%
COc1cccc(-c2nn(-c3ccccc3)cc2-c2ccnc(NCCCNC(=O)Nc3ccc(Cl)c(Cl)c3)c2)c1,-15% (active),7.49% (active),-36.3% (active),12%,5.21% (active),2.97% (active),-61.8% (active),-13.4% (active)
Oc1ccc(CN2CCC(N3CCOCC3)CC2)c2cccnc12,16.3%,29.8%,16.3%,22%,9.1% (active),9.68% (active),51.5%,20.9%
Cc1ccc2[nH]c(=O)c3c(c2c1)OC(N)=C(C#N)C31c2cc(Br)ccc2-c2ccc(Br)cc21,39.4%,82.5%,59.7%,40%,34%,67.8%,70.5%,52.4%
CC1=NOC(=O)/C1=C\c1ccc(O)cc1,104%,107%,102%,102%,94.6%,103%,109%,101%
Cc1ccc(C(=O)C2=C(O)C(=O)N(Cc3cccnc3)C2c2ccccc2F)o1 (centres undefined),95.2%,99.2%,102%,103%,98.3%,95.2%,94.3%,106%
CC(=O)C(C)Cc1cc2c(cc1C)C(C)(C)CCC2(C)C (centres undefined),80.2%,95.5%,104%,102%,91.8%,95.1%,102%,105%
Cc1c(C(=O)NC(Cc2ccccc2)C(O)C(=O)NCc2ccc(F)cc2)[nH]c2ccccc2c1=O (centres undefined),102%,108%,101%,114%,104%,104%,118%,102%
CCc1ccccc1NC(=O)/C(C#N)=C/c1ccc(OC)cc1,88.7%,112%,110%,94.4%,106%,89.1%,98.1%,91.4%
CCCCN(CCCC)CC(C)(C)C(O)c1ccc(OC)c2ccccc12 (centres undefined),52.9%,57.1%,59.3%,33.4%,45.5%,3.51% (active),51.9%,45.1%
CC(=O)OC[C@H]1OC(Sc2sc(C(=O)c3ccc(Br)cc3)c(N)c2-c2nc3ccccc3s2)[C@H](OC(C)=O)[C@@H](OC(C)=O)[C@@H]1OC(C)=O (some centres undefined),73.7%,80.7%,80.7%,54%,62.7%,18.7%,75.9%,78.3%
Cc1c(Cl)cc(-n2c(=O)c3ccccc3c3ccccc3c2=O)cc1Cl,93.9%,89.8%,104%,109%,98%,101%,95.5%,111%
Cc1ccc(NCCN(C)C)c2c(=O)c3ccccc3sc12,22.3%,76.6%,13.2%,8.96% (active),0.259% (active),10.2%,-16.2% (active),23.3%
Cc1cc(O)c(C2=NN(c3ccc(S(N)(=O)=O)cc3)C(c3ccccc3Cl)C2)cc1Cl (centres undefined),18.3%,104%,8.16% (active),-27.4% (active),0.899% (active),-90.4% (active),-39.4% (active),-37% (active)
CC1=C([Se]CC(OC(=O)CC[Se]c2ccccc2)C(=O)NCCCCCC(=O)OCc2ccccc2)C(=O)c2ccccc2C1=O (centres undefined),56%,39.9%,20%,104%,30.2%,-3.51% (active),72%,9.71% (active)
COc1ccc(-c2nc3c(c(=O)n2C(C)=O)C(c2ccc(Cl)cc2)c2sc4c(Cl)cccc4c2O3)cc1 (centres undefined),11.9%,-26.9% (active),0.072% (active),-17.5% (active),4.61% (active),-58.6% (active),-34.5% (active),-8.16% (active)
COc1ccc(CNC(=O)C(O)C(Cc2ccccc2)NC(=O)c2[nH]c3ccccc3c(=O)c2C)cc1OC (centres undefined),97.8%,104%,101%,113%,99.7%,106%,117%,105%
CC/C=C\C/C=C\C[C@H](O)C/C=C1/C(=O)C=C[C@@H]1C/C=C\CCCC(=O)O,14.2%,-29.3% (active),10.1%,21.4%,23.6%,-61.1% (active),-22% (active),6.23% (active)
